The source of these data is the supplement of paper PMC4709259.

Experiment [1] concerns Jurkat. Nature of the experiment: mean cell size (FSC-A) relative to DMSO control (fraction of control); higher = larger cells. The conditions noted are these: 48 h. In a few lines:
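Jurkat cells at 600 cells/µl were incubated for 1 h and then treated for 48h with the Enzo Screen-Well FDA Approved Drug Library v2.0 at 25µM, with DMSO at 0.9% (v/v) final. Compounds that reduced counts below 20% of controls were retested in 10-fold dilutions down to 25nM. Cell count and mean cell size, taken as forward scatter area, were measured by flow cytometry relative to solvent-only controls. Each plate carried 6-12 controls, and values are means of 3 biological replicates.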

Experiment [2] concerns Jurkat. Nature of the experiment: cell count relative to DMSO control (fraction of control); higher = more cells (less growth inhibition). Conditions: 48 h.

Where a name gives a salt, the structure may show the parent alone. ± gives the standard deviation.

Take `c1cnc2cc3c(cc2n1)[C@@H]1CNC[C@H]3C1` [Varenicline Tartrate] (concentration: 25 µM): in the experiment with Jurkat [1], the mean cell size is 1.02 ± 0.038. Further, the cell count in the experiment with Jurkat [2] stood at 1.01 ± 0.062.

Compound `CNC(=C[N+](=O)[O-])NCCSCc1csc(CN(C)C)n1` [Nizatidine] (concentration: 25 µM) showed a mean cell size in the experiment on Jurkat [1] of 0.976 ± 0.011. In the experiment with Jurkat [2], the cell count stood at 0.809 ± 0.02.

In the experiment on Jurkat [1], `Cc1ccc(O)c([C@H](CCN(C(C)C)C(C)C)c2ccccc2)c1` [Tolterodine Tartrate] (concentration: 25 µM) had a mean cell size of 0.935 ± 0.022. In the experiment with Jurkat [2], this compound came in with a cell count of 1.14 ± 0.059.

In the experiment on Jurkat [1], `CNC(=O)c1cnn(-c2nc(N)c3ncn([C@@H]4O[C@H](CO)[C@@H](O)[C@H]4O)c3n2)c1` [Regadenoson] (concentration: 25 µM) came in with a mean cell size of 0.991 ± 0.035. This compound also yielded a cell count with Jurkat [2] of 0.883 ± 0.11.

The compound `Nc1nc(/C(=C/CC(=O)O)C(=O)N[C@@H]2C(=O)N3C(C(=O)O)=CCS[C@H]23)cs1` [Ceftibuten] (concentration: 25 µM) had a mean cell size in the experiment with Jurkat [1] of 0.925 ± 0.016. In the experiment on Jurkat [2], this compound had a cell count of 1.11 ± 0.031.

In turn, `O=C(N[C@H](CO)[C@H](O)c1ccc([N+](=O)[O-])cc1)C(Cl)Cl` [Chloramphenicol] (concentration: 25 µM) came in with a mean cell size in the experiment with Jurkat [1] of 0.949 ± 0.022. The same compound registered a cell count in the experiment on Jurkat [2] of 0.819 ± 0.078.

`CC[C@]1(O)C[C@@H]2CN(CCc3c([nH]c4ccccc34)[C@@](C(=O)OC)(c3cc4c(cc3OC)N(C)[C@H]3[C@@](O)(C(=O)OC)[C@H](OC(C)=O)[C@]5(CC)C=CCN6CC[C@]43[C@@H]65)C2)C1` [Vinblastine Sulfate] (concentration: 25 nM): in the experiment with Jurkat [1], the mean cell size amounted to 0.971 ± 0.031. This compound also gave a cell count with Jurkat [2] of 0.0701 ± 0.058.

The compound `NS(=O)(=O)Cc1noc2ccccc12` [Zonisamide] (concentration: 25 µM) yielded a mean cell size in the experiment on Jurkat [1] of 1 ± 0.05. In the experiment with Jurkat [2], this compound came in with a cell count of 0.561 ± 0.25.
